Screening results from PubChem BioAssay.
VHR inh abs = VHR1 phosphatase inhibitors, primary screen, biochemical, absorbance, uHTS; Dual specificity protein phosphatase 3 (Homo sapiens), P51452; recombinant VHR phosphatase, pNPP absorbance; inhibition, % at 13.3 µM; 290,000 compounds, 0.52% hits; AID 1654, 2009; in the data active = inhibition above about 50%
TcdB inh = TcdB glycohydrolase inhibitors, primary screen, biochemical, single point, plate reader | inhibition, % at 9.99 µM | Toxin B (Clostridioides difficile), P18177 | 350,000 compounds, 0.24% hits | TcdB glycohydrolase enzymatic assay | AID 652162, 2013; in the data active = inhibition above about 10%
Vc quorum ag = inducers of Vibrio cholerae quorum light production without autoinducers, primary screen, BH1578 luxS cqsA deficient, single point; 350,000 compounds, 0.16% hits; V. cholerae BH1578 lux reporter, luminescence, 6 h; activation, % at 18.7 µM; in the data active = activation mostly above about 9.7%, no sharp cut-off; inconclusive = no clear call, values can overlap the other calls; inactive = mostly below about 3.7%
Yp Topo-I inh = Yersinia pestis topoisomerase I inhibitors, primary screen, biochemical, cleavage product accumulation, plate reader, single point. DNA topoisomerase I (Yersinia pestis CO92). Y. pestis Topo-I cleavage product accumulation. activity, % at 10 µM. 360,000 compounds, 0.064% hits. AID 504884, 2011; in the data active = activity above about 50%, passing the limit was not always enough; inconclusive = no clear call, values can overlap the other calls
BioA inh = M. tuberculosis BioA enzyme inhibitors, primary screen, biochemical, plate reader, single point, HTS. 7,8-diaminopelargonic acid synthase BioA (Mycobacterium tuberculosis). purified M. tuberculosis BioA enzyme. inhibition, % at 9.99 µM. 360,000 compounds, 0.096% hits. AID 602481, 2012; in the data active = inhibition above about 40%; inconclusive = no clear call, values can overlap the other calls
PfHsp40 rescue = rescue of yeast from PfHsp40 toxicity, primary screen, S. cerevisiae, ATP luminescence; growth rescue, % at 12.5 µM; S. cerevisiae expressing PfHsp40, growth rescue; AID 504582, 2011; 340,000 compounds, 0.68% hits; in the data active = growth rescue above about 28%, passing the limit was not always enough; inconclusive = no clear call, values can overlap the other calls;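 also: yeast W303a lacking pdr1 and pdr3 grown in galactose medium; growth measured after three days at 30 °C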
Numbers without * were called inactive; i = inactive; ? = inconclusive; · = not tested or not shown. This is a sample that favours compounds with a hit; in the whole collection about 1.2% have one here.

SMILES	VHR inh abs	TcdB inh	Vc quorum ag	Yp Topo-I inh	BioA inh	PfHsp40 rescue
COc1ccc(NC(=O)/C(=C\c2ccc(F)cc2)NC(=O)c2ccco2)cc1	56.2*	-4.9	-0.3	2.8	0.4	0.6
O=C(O)c1cc(NS(=O)(=O)c2ccc(NC3CCCCC3)c([N+](=O)[O-])c2)cc(C(=O)O)c1	15.8	12.9*	-0.3	0.9	·	3.3
CC(=O)NC(c1ccc(C)cc1)c1cc([N+](=O)[O-])c2cccnc2c1O (stereo not drawn)	11.1	0.2	0.3	-5.3	·	221.0*
C/C(CC(=O)Nc1cc(C)ccn1)=N\NC(=O)c1ccc(C)cc1	12.9	-1.1	-0.3	-10.9	·	-0.4
Cc1ccnc(NC(=O)CCCOc2cc(=O)n(C)c3ccccc23)c1	28.5	0.9	-0.2	8.0	-0.5	-0.3
Fc1ccc(NC(=S)Nc2cccc3cnccc23)cc1	21.7	1.8	-0.6	-11.5	·	-0.1
O=C(O)CC/C(=N\Nc1ccc([N+](=O)[O-])cc1)c1ccccc1	-2.5	-1.0	i	1.9	3.5	1.1
Cn1c(=O)c2c(nc(N/N=C/c3cccnc3)n2Cc2ccc(F)cc2)n(C)c1=O	17.0	-2.0	i	-2.4	·	-0.3
O=c1c(-c2cccc3ccccc23)[n+]([O-])c2ccccc2n1O	13.9	·	-0.6	-7.1	-3.0	80.6*
O=C(O)c1ccc2cc[nH]c2c1	53.9*	·	·	-1.4	-0.3	0.9
CN(C)C(=O)c1ccc(NC(=O)c2cccnc2)cc1	15.6	·	i	1.0	6.1	0.1
CC1CCN(S(=O)(=O)c2ccc3c(c2)N(CC(=O)NCCCN2CC(C)CC(C)C2)C(=O)CS3)CC1 (stereo not drawn)	55.6*	1.9	-1.0	8.1	-0.7	1.4
S=c1[nH]cc(Oc2ccc(Cl)cc2Cl)c(=S)[nH]1	·	-1.1	-0.1	3.4	0.6	·
CCc1nc2c(OCc3cccc(Cl)c3)cccn2c1N(C)C(=O)c1ccc(OC)cc1	·	0.4	-0.6	18.7	-0.1	·
On1ccccc1=S	·	-11.7	-0.6	-0.9	-1.6	381.8*
FC(F)(F)c1cccc(N2CCN(C(=S)NC3CCCCC3)CC2)c1	-8.8	·	-0.4	16.2	·	36.6*
CCOC(=O)NCc1ccc2c(c1)cc(C)n2C	51.0*	·	i	2.4	·	2.6
CC(C)(C)c1cc(C(c2cccnc2)N2CCN(CCO)CC2)cc(C(C)(C)C)c1O (stereo not drawn)	29.1	3.3	i	7.6	1.2	30.0*
CC(=O)Nc1cccc(Oc2nc(-c3ccccn3)nc3ccccc23)c1	5.0	1.3	i	13.9	-0.3	-1.2
C[C@@H]1CN([C@H](C)CO)C(=O)Cc2cc(NC(=O)Nc3ccc(C(F)(F)F)cc3)ccc2O[C@@H]1CN(C)C(=O)Nc1cccc2ccccc12	·	0.0	·	·	-4.6	·
CCCS(=O)(=O)c1nnnn1-c1cccc(OC)c1	-5.0	·	2.4	6.2	-1.1	408.2*
CCn1c(SCC(=O)N2c3ccccc3Sc3ccccc32)nnc1-c1ccco1	2.6	0.1	i	34.9	0.8	1.4
COc1cc(/C=C/C(=O)OCC(=O)NC(=O)NC(C)C)ccc1OCC#N	-1.5	·	i	1.4	1.8	0.6
CC(=O)Oc1cccc2c1C(=O)c1c(OC(C)=O)cc(C(=O)O)cc1C2=O	12.4	3.3	-3.0	7.7	-1.0	0.4
O=C1NC(=O)/C(=C/c2ccc(O)cc2)S1	21.7	27.0*	i	-0.2	·	-0.4
SMILES	VHR inh abs	TcdB inh	Vc quorum ag	Yp Topo-I inh	BioA inh	PfHsp40 rescue
COc1cccc(C(=O)NC(C)C(c2cccs2)N2CCOCC2)c1 (stereo not drawn)	53.3*	0.4	-0.6	4.4	1.5	-0.2
NC(=O)CC(NC(=O)c1ccccc1)c1ccc(NCCc2ccc(F)cc2)c([N+](=O)[O-])c1 (stereo not drawn)	23.1	10.1*	1.2	0.7	0.9	-0.2
CCOC(=O)Nc1ccc(NCc2ccc(F)cc2)nc1N	·	0.1	-0.4	-3.5	-5.8	1.1
Cc1ccc(N/N=C/c2cccnc2)cc1	-2.7	·	-0.2	1.9	0.1	0.6
CC(C)CCN1C(N(C)C)=NC[C@@H]1C	·	-0.5	26.5*	3.2	-0.4	-0.8
O=C(NC1CCCC1)C1CCCN(C(=O)Nc2ccccc2)C1 (stereo not drawn)	3.5	0.0	i	6.2	-0.6	1.3
